From PubChem BioAssay
An excerpt weighted towards active compounds, which were near 1.3% of everything screened.
SUMO HTRF inh: blocks human SUMOylation mediated by UBC9. P63279. HTRF SUMOylation assay, SAE1/SAE2 + UBC9, in vitro. inhibition, % at 35 µM. actives 0.36% (n = 290,000); in the data active means inhibition above about 50%, passing the limit was not always enough
Target sequence (P63279 whole entry, looked up): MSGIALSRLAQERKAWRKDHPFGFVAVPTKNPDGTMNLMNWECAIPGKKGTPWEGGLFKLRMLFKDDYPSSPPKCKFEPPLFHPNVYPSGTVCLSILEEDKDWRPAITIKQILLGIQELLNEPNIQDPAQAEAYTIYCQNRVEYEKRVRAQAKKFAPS
NCF1 inh: p47phox (human) inhibition; P14598; p47phox/p22phox peptide binding, fluorescence polarization, 2 h; inhibition, % at 24.7 µM; actives 0.53% (n = 220,000); AID 1274;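 further: 0% = p47phox with labelled peptide and 100% = labelled peptide alone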
eIF4E 4G PPI: inhibitors of eIF4E and eIF4G interaction in translation initiation; actives 0.37% (n = 220,000); inhibition, % at 21.7 µM; TR-FRET eIF4E-eIF4GI(517-606) binding, 2 h; P63073+Q04637;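 further: 0% = full FRET control wells and 100% = background wells lacking eIF4GI fragment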
14-3-3 Bad inh: disrupts binding of bovine 14-3-3 zeta to phospho-Bad peptide; P63103; actives 0.71% (n = 220,000); inhibition, % at 21.7 µM; TR-FRET 14-3-3zeta/Dy647-pBad peptide displacement, 1 h;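 active means inhibition above about 70%, limit read from the data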;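 further: 0% = full 14-3-3 plus peptide FRET controls and 100% = background without 14-3-3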
Target sequence (P63103 whole entry, looked up): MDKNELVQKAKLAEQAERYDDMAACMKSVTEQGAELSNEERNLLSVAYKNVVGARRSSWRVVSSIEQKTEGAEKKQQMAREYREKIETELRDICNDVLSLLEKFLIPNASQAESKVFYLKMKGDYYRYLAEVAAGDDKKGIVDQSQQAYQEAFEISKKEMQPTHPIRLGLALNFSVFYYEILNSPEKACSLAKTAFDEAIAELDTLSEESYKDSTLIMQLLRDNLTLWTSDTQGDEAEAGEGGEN
Starred values were filed as active, the others as inactive; · = no result shown; [ ] = another dose, or the depositor's remark.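 How the source made its calls, unless noted: active means inhibition above about 30% (limit read from the data); inactive means the rest.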

SMILES	SUMO HTRF inh	NCF1 inh	eIF4E 4G PPI	14-3-3 Bad inh
CC1CCc2nn(CC(=O)N3CCCCCC3)cc2C1 (configuration not stated)	0.2	-17.8	77.0*[fluorescence artefact?]	-4.8
CCOc1ccc(NC(=O)c2ccc(F)c(S(=O)(=O)N3CCN(c4ccccn4)CC3)c2)cc1	11.6	-5.1	2.1	75.1*
O=C(CCC(=O)Nc1ccccc1Cl)NN=C1CCCC1	-0.6	·	·	·
CCOC(=O)c1ccccc1NC(=O)COC(=O)c1ccc(C)c(S(=O)(=O)N2CCOCC2)c1	18.9	92.6*	-8.9	-3.9
Cc1ccc2cc(C(=O)O)c(C)nc2c1	-4.2	8.0	-11.0	79.2*
Cc1ccc(-c2csc(NC(=O)CSc3nc4ccccc4c(=O)n3CCCN(C)C)n2)cc1	-9.0	37.1*	31.0*	68.5
CCOC(=O)C1=C(Cc2ccc(C)cc2)C(=O)c2ccccc2C1=O	1.3	29.8	11.7	-0.7
N#CC(=C=[N-])c1nc2ccccc2nc1-[n+]1cccc(NC(=O)c2ccc(F)cc2)c1	35.4	21.4	4.8	21.7
CCN(C(=O)Cc1c(C(=O)O)n(C)c2ccccc12)c1ccc(F)cc1	-10.3	-2.9	0.5	-7.6
CCN(CC)CC(=O)c1ccc(-c2ccccc2)cc1	17.4	-7.3	6.8	38.3
C=C(C)CSc1nc2sc3c(c2c(=O)n1-c1ccc(OC)cc1)CCN(C)C3	1.0	·	·	·
COc1ccc(-c2ncncc2-c2ccc(Cl)cc2)c(O)c1	-0.6	7.9	82.9*	-4.0
COc1ccc(NC(=O)Cc2nnc(SCC(=O)c3ccc(F)cc3)n2C)cc1	25.0	·	·	·
Cc1nc(NC(=O)c2ccco2)sc1-c1csc(Nc2ccc(Cl)cc2Cl)n1	-21.4	-14.6	-32.7	87.3*[fluorescence artefact?]
COc1cccc(C2C(C(=O)Nc3ccccc3)=C(C)N=c3s/c(=C/c4ccc(OCC(=O)O)cc4)c(=O)n32)c1 (configuration not stated)	16.5	-29.8	-0.4	-9.8
Cc1cc(C(F)(F)F)nn1CC(=O)NCc1ccco1	8.7	2.1	2.6	-7.1
O=S(=O)(c1ccc(Cl)cc1)c1ccccn1	-4.0	-14.9	-1.7	6.3
CC1CCCN(C2=C(NS(=O)(=O)c3ccc(Cl)cc3)C(=O)c3ccccc3C2=O)C1 (configuration not stated)	16.4	50.4*	1.5	5.8
Cc1cccc(C2Nc3ccccc3C(=O)N2NC(=O)c2ccc([N+](=O)[O-])cc2)n1 (configuration not stated)	12.4	-2.1	-0.4	73.5*
COc1ccc2ccccc2c1CN1CCN(Cc2ccccc2)CC1	11.5	-9.3	-1.4	91.2*
Cc1ccc(CCN2CC(C(=O)NCCCN3CCCCCC3)CC2=O)cc1 (configuration not stated)	-0.9	38.0*	-7.8	-63.8
COC(=O)c1ccccc1NC(=O)c1ccc(-c2ccc(Br)cc2)o1	-10.4	-1.4	-2.6	8.5
Cc1cc(/C=C2/C(=N)N3C(=NC2=O)SN=C3S(C)(=O)=O)c(C)n1-c1ccccc1F	13.7	-21.4	31.4*	-16.0
CSc1nc(-c2ccccc2)nc(NC(=O)C(C)C)c1C(C)=O	3.3	-4.3	1.8	3.1
N=C1S/C(=C\c2ccc(-c3cccc(Cl)c3)o2)C(=O)N1c1nccs1	12.6	17.5	11.6	74.2*[fluorescence artefact?]
SMILES	SUMO HTRF inh	NCF1 inh	eIF4E 4G PPI	14-3-3 Bad inh
COc1ccc(/C=N/Nc2ncnc3c2[nH]c2ccc(C)cc23)c(OC)c1OC	13.4	7.0	9.2	86.8*
CC1(c2nnc(-c3ccccc3)o2)CC(c2ccncc2)=NO1 (configuration not stated)	-5.7	2.9	97.2*	52.6
CCOCCCNC(=O)C(NC(=O)c1ccc(NC(C)=O)cc1)c1ccc(C)cc1 (configuration not stated)	5.2	-7.0	3.1	8.1
Cc1cccc(N=C2NC(=O)/C(=C/C=C/c3ccco3)S2)c1	39.9	-41.9	4.6	2.3
Cc1nn(-c2ccccc2C(=O)O)c(=O)c2ccccc12	9.8	3.4	-2.5	82.1*
CSCC[C@@H](C(=O)Nc1ccc2c(c1)OCCO2)N1Cc2ccccc2C1=O	-7.8	-6.7	0.5	1.5
Cc1cc(C)n(-c2nc3ccccc3c(=O)n2OCc2ccc(F)cc2)n1	2.0	6.3	-2.5	70.2*[fluorescence artefact?]
O=C(Nc1ccc2nc3ccccc3nc2c1)c1ccc(Br)cc1	57.4*	-54.4	15.9	41.6
O=C1CC(N2CCOCC2)=NN1c1ccc([N+](=O)[O-])cc1	95.6	-11.7	-3.5	-7.5
NC(=O)CC(NC(=O)Cc1cccc2ccccc12)c1ccc(NC2CCCCCC2)c([N+](=O)[O-])c1 (configuration not stated)	61.0*	8.8	-1.8	-2.7
Cc1ccc(-n2nnnc2-c2ccco2)cc1	20.5	-11.9	3.1	-9.2
Cc1cccc(-n2c(O)cnc2Nc2nc(C)cc(C)n2)c1	5.7	39.7*	-0.8	-14.9
CCOc1ccccc1N1CCN(Cc2ccco2)CC1	5.6	0.8	7.3	8.3
CN(Cc1cccnc1)C(=O)c1ccc2nc(Cc3ccccc3F)oc2c1	1.7	·	·	·
COc1ccc2[nH]c(=O)c(C(c3nnnn3C3CCCC3)N(C)C3CCCCC3)cc2c1 (configuration not stated)	22.7	-5.0	4.8	-6.9
O=C(COC(=O)c1ccc(NS(=O)(=O)c2cccs2)cc1)Nc1nc2c(F)c(F)c(F)cc2s1	80.5*	-125.4	14.7	10.2
C=CCNCCOCCOc1ccc(C)cc1[N+](=O)[O-]	9.6	-12.8	2.2	75.1*
CCC(C)(C)c1ccc(OCCCC[n+]2ccc(C)cc2)c(C(C)(C)CC)c1	19.3	33.2*	8.8	20.3
O=C(O)c1ccc(N2C(=O)CC(SC(=NCc3ccc4c(c3)OCO4)Nc3ccccc3)C2=O)cc1 (configuration not stated)	24.5	-11.1	92.3*	1.1
COc1ccccc1OCC(=O)N(Cc1nc(-c2ccccc2)no1)C(C)C	-12.0	·	·	·
Cn1nc(-c2ccccc2)c(C(=O)NCC(=O)O)c1Cl	3.7	2.4	-5.5	21.9
O=C(CSc1nc(C2CCCCC2)n(-c2ccccc2)n1)NCC(F)(F)F	-7.2	41.5*	-1.5	21.0
CCS(=O)(=O)c1ccc(O)c(NC(=O)CC2(CC(=O)O)CCCC2)c1	6.0	-1.4	2.0	3.2
CO/N=C/C(c1ncc(C(F)(F)F)cc1Cl)S(=O)(=O)c1ccccc1 (configuration not stated)	10.3	·	·	·
Cc1ccc(C(=O)Nc2cccc(-c3cnc4ccccc4n3)c2)cc1	24.6	-8.3	-3.0	-0.2
Cc1nc(NC(=O)c2ccccc2)sc1-c1csc(Nc2ccc(Cl)cc2)n1	8.0	-21.6	-2.6	70.4*
Nc1ccc(-n2nnnc2-c2ccco2)cc1	-6.9	59.1*	6.4	-3.3
O=C(NCCC1=CCCCC1)C1CCN(S(=O)(=O)c2cnc[nH]2)CC1	6.8	7.3	-3.5	-4.7
CN(C)C=Nc1ccc2nc3c(cc2c1)[nH]c1ccccc13	50.1*	·	·	·
Cc1cc(C)cc(N2CC(O)=C(c3nc4ccccc4c(=O)[nH]3)C2=N)c1	21.2	2.8	12.8	76.8*
